Results taken from PubChem BioAssay (EPA / NIEHS).
Several values for one entry are separate records, joined by “and”; a condition that tells them apart may be missing. Identical values can stand only once. A structure can be active in one record and inactive in another. Activity calls are given as the source filed them. How the source made its calls: active means hit-call score of the fitted dose curve at least 0.9, where 1 is the maximum; inactive means score below 0.9.

Tests used:
[1] = read-out: TIMP metallopeptidase inhibitor 2 (TIMP2), TIMP2 (gene 7077); test: BSK_KF3CT_TIMP2: BioMAP Diversity Plus: KF3CT Assay for TIMP metallopeptidase inhibitor 2 (TIMP2) Biomarker Activity (AID 2283071); settings: primary human keratinocytes with fibroblasts; actives raise or lower the signal
Procedure, shortened: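 Human primary keratinocyte/foreskin fibroblast co-culture dosed with chemical and sampled at 24 h. TIMP-2 levels quantified by ELISA; bidirectional fitting against DMSO negative control as baseline.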

[2] = read-out: Transforming growth factor beta 1 (TGFb1), TGFB1 (gene 7040); test: BSK_KF3CT_TGFb1: BioMAP Diversity Plus: KF3CT Assay for Transforming growth factor beta 1 (TGFb1) Biomarker Activity (AID 2283072); settings: primary human keratinocytes with fibroblasts; actives raise or lower the signal
Procedure, shortened: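 Human keratinocyte plus foreskin fibroblast primary co-culture, dosed with chemical for 24 h. TGF-b1 quantified by ELISA. Activity fitted bidirectionally against DMSO negative control as baseline.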

[3] = read-out: C-C motif chemokine 2 (Homo sapiens) (UniProt P13500); test: BSK_KF3CT_MCP1: BioMAP Diversity Plus: KF3CT Assay for Monocyte Chemoattractant Protein 1 (MCP1/CCL2) Biomarker Activity (AID 2283073); settings: primary human keratinocytes with fibroblasts; actives raise or lower the signal
Procedure, shortened: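 KF3CT skin co-culture (keratinocytes/foreskin fibroblasts), 24 h post-dose; MCP-1 by ELISA; gain/loss of signal fit bidirectionally vs DMSO baseline.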

[4] = read-out: Matrix Metallopeptidase 9 (MMP9), MMP9 (gene 4318); test: BSK_KF3CT_MMP9: BioMAP Diversity Plus: KF3CT Assay for Matrix Metallopeptidase 9 (MMP9) Biomarker Activity (AID 2283074); settings: primary human keratinocytes with fibroblasts; actives raise or lower the signal;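 on AC50: MMP9 protein level quantified by ELISA in the co-culture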
Procedure, shortened: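 Human keratinocyte/foreskin fibroblast co-culture; compound added; 24 h; MMP-9 by ELISA; bidirectional fit vs DMSO baseline.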

[5] = read-out: urokinase plasminogen activator (uPA), PLAU (gene 5328); test: BSK_KF3CT_uPA: BioMAP Diversity Plus: KF3CT Assay for urokinase plasminogen activator (uPA) Biomarker Activity (AID 2283075); settings: primary human keratinocytes with fibroblasts; actives raise or lower the signal
Procedure, shortened: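 ELISA readout of uPA, analyzed for signal gain or loss relative to DMSO, from a human primary keratinocyte–foreskin fibroblast co-culture measured 24 h after chemical treatment.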

CD40, CD40 (gene 958) [6] = test: BSK_LPS_CD40: BioMAP Diversity Plus: LPS Assay for CD40 Biomarker Activity (AID 2283076); settings: primary human HUVEC with PBMC; actives raise or lower the signal
Procedure, shortened: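 ELISA readout of CD40 in HUVEC/PBMC co-culture (BSK_LPS system), 24 h post-dosing; bidirectional curve fit, DMSO baseline; parallel SRB total-protein staining for cytotoxicity.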

[7] = read-out: E-selectin (Homo sapiens) (UniProt P16581); test: BSK_LPS_Eselectin: BioMAP Diversity Plus: LPS Assay for Eselectin Biomarker Activity (AID 2283077); settings: primary human HUVEC with PBMC; actives raise or lower the signal
Procedure, shortened: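 ELISA readout of E-selectin, 24 h post-dose, HUVEC + PBMC co-culture (LPS system). Gain or loss of signal vs DMSO baseline, bidirectional fit.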

[8] = read-out: Interleukin-8 (IL8), CXCL8 (gene 3576); test: BSK_LPS_IL8: BioMAP Diversity Plus: LPS Assay for Interleukin-8 (IL8) Biomarker Activity (AID 2283078); settings: primary human HUVEC with PBMC; actives raise or lower the signal
Procedure, shortened: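 HUVEC + PBMC co-culture, LPS-activated; test chemicals dosed, IL-8 read by ELISA at 24 h. Bidirectional curve fit vs DMSO baseline (gain or loss of signal).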

[9] = BSK_LPS_SRB: Viability Assessment in the BioMAP Diversity Plus: LPS Assay (AID 2283079); settings: primary human HUVEC with PBMC;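 further: total protein by sulforhodamine B absorbance as a cytotoxicity measure; measured one day after compound addition; fitted in both directions against DMSO so loss or gain of signal counts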
Procedure, shortened: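 HUVEC + PBMC co-culture, LPS-stimulated; compound 24 h. 10% TCA fix, 0.1% SRB stain, A560. Bidirectional fit vs DMSO.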

[10] = read-out: Interleukin-1 alpha (IL1a), IL1A (gene 3552); test: BSK_LPS_IL1a: BioMAP Diversity Plus: LPS Assay for Interleukin-1 alpha (IL1a) Biomarker Activity (AID 2283080); settings: primary human HUVEC with PBMC; actives raise or lower the signal
Procedure, shortened: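 HUVEC/PBMC co-culture, LPS system; 24 h after dosing; IL-1a by ELISA; gain or loss of signal fitted bidirectionally vs DMSO baseline.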

[11] = read-out: Monocyte Chemoattractant Protein-1 (MCP1), CCL2 (gene 6347); test: BSK_LPS_MCP1: BioMAP Diversity Plus: LPS Assay for Monocyte Chemoattractant Protein-1 (MCP1) Biomarker Activity (AID 2283081); settings: primary human HUVEC with PBMC; actives raise or lower the signal;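 on AC50: secreted MCP-1 protein quantified by ELISA in culture supernatant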
Procedure, shortened: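 ELISA read-out of MCP-1 after 24 h chemical dosing of a human umbilical vein endothelial cell/peripheral blood mononuclear cell co-culture stimulated with LPS. Gain or loss of signal fitted relative to DMSO controls.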

[12] = BSK_LPS_PGE2: BioMAP Diversity Plus: LPS Assay for Prostaglandin E2 (PGE2) Biomarker Activity (AID 2283082); settings: primary human HUVEC with PBMC; actives raise or lower the signal;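 on AC50: secreted prostaglandin E2 measured by ELISA in LPS-stimulated co-culture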
Procedure, shortened: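 HUVEC plus PBMC co-culture stimulated with LPS; secreted PGE2 quantified by ELISA 24 h after chemical dosing. Activity fitted bidirectionally against DMSO as negative control and baseline; parallel SRB total-protein staining served as cytotoxicity check.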

[13] = read-out: Macrophage colony-stimulating factor (MCSF), CSF1 (gene 1435); test: BSK_LPS_MCSF: BioMAP Diversity Plus: LPS Assay for Macrophage colony-stimulating factor (MCSF) Biomarker Activity (AID 2283083); settings: primary human HUVEC with PBMC; actives raise or lower the signal
Procedure, shortened: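 HUVEC + PBMC co-culture (human primary), 24 h post-dose; M-CSF by ELISA; gain/loss of signal fitted bidirectionally vs DMSO baseline.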

[14] = read-out: Tissue Factor, F3 (gene 2152); test: BSK_LPS_TissueFactor: BioMAP Diversity Plus: LPS Assay for Tissue Factor Biomarker Activity (AID 2283084); settings: primary human HUVEC with PBMC; actives raise or lower the signal
Procedure, shortened: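 HUVEC/PBMC co-culture, LPS-activated; CD142 ELISA read 24 h post-dose; bidirectional curve fit vs DMSO negative control.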

[15] = read-out: Tumor necrosis factor (Homo sapiens) (UniProt P01375); test: BSK_LPS_TNFa: BioMAP Diversity Plus: LPS Assay for Tumour Necrosis Factor alpha (TNFa) Biomarker Activity (AID 2283085); settings: primary human HUVEC with PBMC; actives raise or lower the signal
Procedure, shortened: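 Human umbilical vein endothelial cells co-cultured with PBMC were exposed to test chemical and TNFa measured by ELISA 24 h after dosing. Bidirectional curve fitting was done relative to DMSO as negative control and baseline.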

[16] = read-out: Vascular cell adhesion molecule 1 (VCAM1), VCAM1 (gene 7412); test: BSK_LPS_VCAM1: BioMAP Diversity Plus: LPS Assay for Vascular cell adhesion molecule 1 (VCAM1) Biomarker Activity (AID 2283086); settings: primary human HUVEC with PBMC; actives raise or lower the signal
Procedure, shortened: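 Human umbilical vein endothelial cells co-cultured with peripheral blood mononuclear cells under LPS stimulation were exposed to test chemical for 24 h. VCAM-1 levels were then measured by ELISA, with bidirectional curve fitting relative to DMSO as negative control and baseline.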

CD38, CD38 (gene 952) = test: BSK_SAg_CD38: BioMAP Diversity Plus: SAg Assay for CD38 Biomarker Activity (AID 2283087); settings: primary human HUVEC with PBMC; actives raise or lower the signal
Procedure, shortened: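 Fluorescence ELISA of cell-surface CD38 served as the read-out, with either increase or decrease fitted against DMSO controls. Cells were a human umbilical vein endothelium plus PBMC co-culture under SEB/TSST-1 stimulation, measured 24 h after dosing.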

CD40, CD40 (gene 958) [17] = test: BSK_SAg_CD40: BioMAP Diversity Plus: SAg Assay for CD40 Biomarker Activity (AID 2283088); settings: primary human HUVEC with PBMC; actives raise or lower the signal
Procedure, shortened: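 HUVEC/PBMC co-culture, 24 h post-dose; CD40 by ELISA, fluorescence intensity; bidirectional fit vs DMSO negative control.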

CD69, CD69 (gene 969) = test: BSK_SAg_CD69: BioMAP Diversity Plus: SAg Assay for CD69 Biomarker Activity (AID 2283089); settings: primary human HUVEC with PBMC; actives raise or lower the signal;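 on AC50: cell surface CD69 protein quantified by ELISA with fluorescence detection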
Procedure, shortened: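 ELISA, fluorescence read-out: CD69 on human umbilical vein endothelial cell + PBMC co-culture, 24 h post-dosing. Gain or loss of signal fitted bidirectionally against DMSO baseline.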

[18] = read-out: Monocyte Chemoattractant Protein-1 (MCP1), CCL2 (gene 6347); test: BSK_SAg_MCP1: BioMAP Diversity Plus: SAg Assay for Monocyte Chemoattractant Protein-1 (MCP1) Biomarker Activity (AID 2283090); settings: primary human HUVEC with PBMC; actives raise or lower the signal
Procedure, shortened: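 MCP-1 levels in the endothelial–PBMC SAg co-culture were quantified by ELISA at 24 h post-dosing; both increases and decreases versus DMSO scored. Cytotoxicity monitored by SRB total protein in parallel cultures.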

Measured: AC50

Chain of E-selectin (Homo sapiens) (P16581 whole entry, looked up): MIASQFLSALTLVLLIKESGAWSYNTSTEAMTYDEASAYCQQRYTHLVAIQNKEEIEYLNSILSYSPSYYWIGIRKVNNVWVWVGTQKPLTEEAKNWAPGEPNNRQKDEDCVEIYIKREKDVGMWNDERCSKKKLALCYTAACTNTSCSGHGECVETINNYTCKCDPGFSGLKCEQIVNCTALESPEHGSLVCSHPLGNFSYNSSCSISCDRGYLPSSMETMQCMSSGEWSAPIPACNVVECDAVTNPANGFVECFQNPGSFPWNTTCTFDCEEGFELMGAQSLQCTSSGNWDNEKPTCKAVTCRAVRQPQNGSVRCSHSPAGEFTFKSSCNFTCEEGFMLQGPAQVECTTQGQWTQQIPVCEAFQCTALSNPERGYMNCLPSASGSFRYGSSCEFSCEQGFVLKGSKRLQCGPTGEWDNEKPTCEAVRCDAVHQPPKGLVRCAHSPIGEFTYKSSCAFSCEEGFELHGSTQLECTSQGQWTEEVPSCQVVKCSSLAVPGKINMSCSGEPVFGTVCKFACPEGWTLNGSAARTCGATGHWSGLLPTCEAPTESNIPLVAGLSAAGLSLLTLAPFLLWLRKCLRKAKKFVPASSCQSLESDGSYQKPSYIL
Chain of Tumor necrosis factor (Homo sapiens) (P01375 whole entry, looked up): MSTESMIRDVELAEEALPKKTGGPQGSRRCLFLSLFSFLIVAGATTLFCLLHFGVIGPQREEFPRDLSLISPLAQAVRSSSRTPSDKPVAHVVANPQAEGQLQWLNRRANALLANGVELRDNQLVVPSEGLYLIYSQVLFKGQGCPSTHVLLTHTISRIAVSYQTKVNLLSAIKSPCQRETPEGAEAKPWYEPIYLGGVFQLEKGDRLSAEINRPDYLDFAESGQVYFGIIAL

O=[N+]([O-])c1cc(C(F)(F)F)c(Cl)c([N+](=O)[O-])c1Nc1ncc(C(F)(F)F)cc1Cl
active: [1] 588 nM and 11.3 µM | [2] 7.7 µM | [3] 1.71 µM and 15.5 µM | [4] 991 nM and 5.6 µM | [5] 1.37 µM and 7.61 µM | CD40, CD40 (gene 958) [6] 1.44 µM and 6.49 µM | [7] 1.55 µM and 3.22 µM | [8] 2.33 µM and 3.94 µM | [9] 2 µM and 3.96 µM | [10] 1.35 µM and 2.31 µM | [11] 1.52 µM and 3.74 µM | [12] 7.89 µM and 3.71 µM | [13] 1.49 µM and 2.86 µM | [14] 1.44 µM and 2.17 µM | [15] 1.81 µM | [16] 1.5 µM and 2.05 µM | CD38, CD38 (gene 952) 1.35 µM and 2.58 µM | CD40, CD40 (gene 958) [17] 1.51 µM and 1.86 µM | CD69, CD69 (gene 969) 1.91 µM and 3.73 µM | [18] 2.24 µM and 3.79 µM
inactive: [2] | [15]

CCC(=NOC/C=C/Cl)C1=C(O)CC(C2CCOCC2)CC1=O (stereo not given)
not listed: [5]
inactive: all other assays above

CCOC(=O)CC(SP(=O)(OC)OC)C(=O)OCC (stereo not given)
active: [7] 2.5 µM | [12] 0.323 µM
not listed: [16]
inactive: all other assays above

COc1cc(OC)nc(Sc2cccc(Cl)c2C(=O)O)n1
not listed: [16]
inactive: all other assays above

CC(=NC#N)N(C)Cc1ccc(Cl)nc1
inactive: all assays above

COP(=O)(NC(C)=O)SC (stereo not given)
not listed: [5]
inactive: all other assays above

CCCCSP(=O)(SCCCC)SCCCC
inactive: [1] | [2] | [3] | [4] | [5] | [10] | [13] | [14] | CD40, CD40 (gene 958) [17]
active: CD40, CD40 (gene 958) [6] 31.8 µM | [7] 32.6 µM | [8] 27.1 µM | [9] 16 µM | [11] 20 µM | [12] 29.7 µM | [15] 32.5 µM | [16] 31.1 µM | CD38, CD38 (gene 952) 20 µM | CD69, CD69 (gene 969) 31.5 µM | [18] 20 µM

CCOP(=O)(SC(C)CC)N1CCSC1=O (stereo not given)
not listed: [16]
inactive: all other assays above

CCCSP(=O)(OCC)SCCC
not listed: [16]
inactive: all other assays above

CNc1cnn(-c2cccc(C(F)(F)F)c2)c(=O)c1Cl
active: CD38, CD38 (gene 952) 9.82 µM | CD40, CD40 (gene 958) [17] 11.7 µM | CD69, CD69 (gene 969) 29.1 µM
inactive: all other assays above

CC1(C(=O)Nc2ccc(O)c(Cl)c2Cl)CCCCC1
active: [7] 16.4 µM | [12] 5.46 µM
not listed: [16]
inactive: all other assays above
